Source: PubChem BioAssay
The source made the active and inactive calls.

How the values were obtained:
[1] = system: Wnt5a (protein binding on small-molecule microarray); test: small molecules binding Wnt5a protein – biophysical, small-molecule microarray, 635/667 nm fluorescence, primary screen (AID 1142); conditions: 635 nm fluorescence, higher = more signal;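 note: fluorescence read at 667 nm with signal to noise per printed feature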
[2] = ATP-based viability of Huh7 replicon cells – cell-based, CellTiter-Glo luminescence, basal, 48 h, cytotoxicity control for HCV replication inhibitor project, primary screen (AID 1143); conditions: higher = more signal, called active from +8 up or from −8 down;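 note: Huh7 hepatoma cells carrying a hepatitis C replication reporter with no stimulus; test concentration not given here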
[3] = basal CRE-LacZ reporter activity in PC12 – cell-based, unstimulated, primary screen (AID 1145); conditions: no forskolin, luminescence, 4.5 h, higher = more signal, called active from +8 up or from −8 down
[4] = forskolin-driven CRE-LacZ activity in PC12 – cell-based, CRE-LacZ reporter, forskolin-stimulated, primary screen (AID 1146); conditions: luminescence, 4.5 h, higher = more signal, called active from +8 up or from −8 down;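 note: PC12 cells with 6xCRE LacZ reporter stimulated by forskolin 10 µM; beta-galactosidase reporter signal reflecting CREB driven transcription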
[5] = target: Streptavidin (Streptomyces avidinii) (UniProt P22629); test: compounds binding control protein streptavidin – biophysical, small-molecule microarray, 635/667 nm fluorescence, artefact control for SMM compound annotation, primary screen (AID 1147); conditions: higher = more signal;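 note: signal reflects streptavidin binding to arrayed compounds as a control protein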
Chain of Streptavidin (Streptomyces avidinii) (P22629 whole entry, looked up): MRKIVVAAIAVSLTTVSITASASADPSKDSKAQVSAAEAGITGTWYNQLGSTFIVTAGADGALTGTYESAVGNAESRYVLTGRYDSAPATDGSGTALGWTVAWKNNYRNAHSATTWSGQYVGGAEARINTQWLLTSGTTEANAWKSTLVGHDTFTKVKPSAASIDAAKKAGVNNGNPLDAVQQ

[6] = probe aInhba binding on compound microarray – biochemical, small-molecule microarray, 635/667 nm fluorescence, primary screen (AID 1148); conditions: higher = more signal;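 note: score merges 667nm spot fluorescence with signal-to-noise for antibody binding to printed compounds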
Torsin-1A (Homo sapiens) [7] = target: Torsin-1A (Homo sapiens) (UniProt O14656); test: TOR1A wild-type binding on microarray – cell lysate, small-molecule microarray, lysate, 635/667 nm, primary screen (AID 1149); conditions: COS7 hTOR1A-WT lysate, 635 nm fluorescence, higher = more signal
Chain of Torsin-1A (Homo sapiens) (O14656 whole entry, looked up): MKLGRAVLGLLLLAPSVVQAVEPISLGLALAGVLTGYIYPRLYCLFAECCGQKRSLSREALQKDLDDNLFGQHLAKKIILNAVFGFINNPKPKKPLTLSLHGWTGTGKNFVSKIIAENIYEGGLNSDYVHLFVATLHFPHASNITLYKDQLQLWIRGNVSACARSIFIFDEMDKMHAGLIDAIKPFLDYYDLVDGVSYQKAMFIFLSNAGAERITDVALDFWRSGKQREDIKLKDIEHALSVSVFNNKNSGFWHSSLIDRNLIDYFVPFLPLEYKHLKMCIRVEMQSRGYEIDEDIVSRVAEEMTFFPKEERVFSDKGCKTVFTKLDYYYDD

Torsin-1A (Homo sapiens) [8] = target: Torsin-1A (Homo sapiens) (UniProt O14656); test: torsin A mutant lysate binding on microarrays – cell lysate, small-molecule microarray, COS7 lysate, 635/667 nm fluorescence, primary screen (AID 1150); conditions: COS7 hTOR1A mutant lysate, 635 nm fluorescence, higher = more signal;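 note: score pools 667 nm emission and signal to noise measuring lysate protein binding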
[9] = system: Sonic hedgehog protein (Shh); test: Sonic hedgehog microarray binding compounds – biochemical, small-molecule microarray, 635/667 nm fluorescence, primary screen (AID 1151); conditions: 635 nm fluorescence, higher = more signal;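 note: Shh protein binding to compounds spotted on small-molecule microarray slides; score combines spot fluorescence intensity with signal-to-noise across triplicate slides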
[10] = optical density shifts of acrAB sulA E. coli – strain DRC41, OD650, 48 h, E. coli filamentation inducer project, primary screen (AID 1152); conditions: higher = more signal, called active from +8 up or from −8 down;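 note: E. coli MC1000 strain DRC41 lacking acrAB efflux pump and sulA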
[11] = probe aLefty1 binding on compound microarray – biochemical, small-molecule microarray, 635/667 nm fluorescence, primary screen (AID 1153); conditions: higher = more signal;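 note: score merges spot fluorescence with signal-to-noise ratio from the scanned slide images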
[12] = plasmodial surface anion channel blockers, osmotic lysis – cell-based, P. falciparum Indochina, OD700, 1 h, primary screen (AID 1154); conditions: P. falciparum Indochina infected RBC osmotic lysis, higher = more signal, called active from +8 up or from −8 down
[13] = plasmodial surface anion channel blockers, osmotic lysis – cell-based, P. falciparum Indochina, OD700, 2 h, primary screen (AID 1155);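 note: lysis reports solute entry through the parasite surface anion channel PSAC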; conditions: P. falciparum Indochina infected erythrocytes, higher = more signal, called active from +8 up or from −8 down
[14] = changes in parasitized red cell lysis, either direction – P. falciparum Indochina, OD700, 3 h, PSAC antagonist project, primary screen (AID 1156); conditions: P. falciparum-infected erythrocytes, osmotic lysis, higher = more signal, called active from +8 up or from −8 down
[15] = plasmodial surface anion channel blockers, osmotic lysis – cell-based, P. falciparum Indochina, OD700, 18 h, primary screen (AID 1157); conditions: P. falciparum Indochina infected erythrocytes, osmotic lysis OD700, 18 h; higher = more signal, called active from +8 up or from −8 down
[16] = S6 kinase pathway phospho-S6 level changes – cell-based, A549, cytoblot, luminescence, serum-stimulated, primary screen (AID 1158); conditions: 5 h, higher = more signal;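 note: serum-stimulated A549 lung adenocarcinoma cells; signal is phosphorylated S6 detected by cytoblot immunostaining with HRP secondary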
[17] = target: NADPH oxidase 2 (Homo sapiens) (UniProt P04839); test: compounds shifting NOX2 Amplex Red fluorescence – cell-based, HEK293-NOX2, PMA-stimulated, NOX inhibitor project, primary screen (AID 1159); conditions: 45 min, higher = more signal, called active from +8 up or from −8 down; note: test concentration not given here
Chain of NADPH oxidase 2 (Homo sapiens) (P04839 whole entry, looked up): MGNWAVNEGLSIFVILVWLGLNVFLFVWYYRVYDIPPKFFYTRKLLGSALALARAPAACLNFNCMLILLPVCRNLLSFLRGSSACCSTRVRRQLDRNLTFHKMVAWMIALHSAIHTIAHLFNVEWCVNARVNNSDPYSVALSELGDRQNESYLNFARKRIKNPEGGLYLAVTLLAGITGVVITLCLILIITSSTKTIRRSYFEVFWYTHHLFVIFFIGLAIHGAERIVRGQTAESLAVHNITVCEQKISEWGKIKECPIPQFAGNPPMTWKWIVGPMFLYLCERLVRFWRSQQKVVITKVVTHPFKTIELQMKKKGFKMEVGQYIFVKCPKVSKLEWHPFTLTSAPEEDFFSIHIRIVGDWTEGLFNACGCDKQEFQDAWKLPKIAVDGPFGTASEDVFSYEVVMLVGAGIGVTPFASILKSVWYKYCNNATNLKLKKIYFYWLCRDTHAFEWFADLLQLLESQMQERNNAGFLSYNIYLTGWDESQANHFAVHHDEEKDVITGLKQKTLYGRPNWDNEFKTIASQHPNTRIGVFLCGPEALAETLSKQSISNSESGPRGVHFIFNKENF

[18] = target: NADPH oxidase 4 (Homo sapiens) (UniProt Q9NPH5); test: compounds shifting NOX4 Amplex Red fluorescence – cell-based, HEK293-NOX4, tetracycline-induced, NOX inhibitor project, primary screen (AID 1160); conditions: HEK293-NOX4, Amplex Red H2O2 fluorescence, 45 min; higher = more signal, called active from +8 up or from −8 down
Chain of NADPH oxidase 4 (Homo sapiens) (Q9NPH5 whole entry, looked up): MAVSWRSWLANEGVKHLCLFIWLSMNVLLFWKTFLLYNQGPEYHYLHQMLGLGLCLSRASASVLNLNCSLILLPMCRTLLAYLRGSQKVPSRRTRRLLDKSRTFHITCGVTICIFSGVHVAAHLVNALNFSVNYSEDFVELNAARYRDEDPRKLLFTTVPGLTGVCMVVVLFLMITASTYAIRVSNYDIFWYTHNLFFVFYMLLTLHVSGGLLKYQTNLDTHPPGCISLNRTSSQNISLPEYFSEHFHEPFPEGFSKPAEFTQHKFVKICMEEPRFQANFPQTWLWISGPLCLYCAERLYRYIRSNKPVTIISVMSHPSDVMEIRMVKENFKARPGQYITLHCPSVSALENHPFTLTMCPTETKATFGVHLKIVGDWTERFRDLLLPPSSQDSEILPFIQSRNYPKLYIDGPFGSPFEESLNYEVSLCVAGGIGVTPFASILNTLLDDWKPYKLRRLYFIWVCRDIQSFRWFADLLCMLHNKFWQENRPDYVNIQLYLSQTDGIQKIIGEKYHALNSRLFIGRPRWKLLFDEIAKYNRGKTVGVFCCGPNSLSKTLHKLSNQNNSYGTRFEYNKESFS

[19] = target: NADPH oxidase 5 (Homo sapiens) (UniProt Q96PH1); test: compounds shifting NOX5 Amplex Red fluorescence – cell-based, HEK293-NOX5, NOX inhibitor project, primary screen (AID 1161); conditions: HEK293-NOX5, ionomycin, 45 min, higher = more signal
Chain of NADPH oxidase 5 (Homo sapiens) (Q96PH1 whole entry, looked up): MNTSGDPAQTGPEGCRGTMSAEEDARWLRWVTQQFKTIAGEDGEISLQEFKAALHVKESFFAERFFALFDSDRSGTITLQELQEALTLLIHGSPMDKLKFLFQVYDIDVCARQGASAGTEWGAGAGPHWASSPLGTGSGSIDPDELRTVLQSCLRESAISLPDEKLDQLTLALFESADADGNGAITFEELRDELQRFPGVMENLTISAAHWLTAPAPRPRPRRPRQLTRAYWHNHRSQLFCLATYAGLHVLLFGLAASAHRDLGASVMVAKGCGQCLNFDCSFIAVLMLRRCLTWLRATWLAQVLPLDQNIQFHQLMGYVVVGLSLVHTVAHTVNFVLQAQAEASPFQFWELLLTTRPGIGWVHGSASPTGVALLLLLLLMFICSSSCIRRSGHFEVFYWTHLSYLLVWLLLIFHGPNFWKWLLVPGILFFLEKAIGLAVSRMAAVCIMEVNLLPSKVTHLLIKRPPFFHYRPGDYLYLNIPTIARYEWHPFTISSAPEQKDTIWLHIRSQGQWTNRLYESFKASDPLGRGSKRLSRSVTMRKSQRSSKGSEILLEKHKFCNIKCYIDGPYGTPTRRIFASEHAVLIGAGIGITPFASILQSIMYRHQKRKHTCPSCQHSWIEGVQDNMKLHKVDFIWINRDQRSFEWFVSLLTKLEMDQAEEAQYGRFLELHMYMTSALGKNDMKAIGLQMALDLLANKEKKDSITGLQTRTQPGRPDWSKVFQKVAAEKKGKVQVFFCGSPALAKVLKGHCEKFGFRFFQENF

SMILES	composite z-score [1]	z-score [2]	z-score [3]	z-score [4]	composite z-score [5]	composite z-score [6]	composite z-score (Torsin-1A (Homo sapiens) [7])	composite z-score (Torsin-1A (Homo sapiens) [8])	composite z-score [9]	z-score [10]	composite z-score [11]	z-score [12]	z-score [13]	z-score [14]	z-score [15]	z-score [16]	z-score [17]	z-score [18]	z-score [19]
CN(C)C(=O)[C@@]1(Cc2ccccc2N=[N+]=[N-])N=C(c2ccc(OCCCO)cc2)O[C@H]1c1ccccc1CN=[N+]=[N-]	0.549	-3.09 (inactive)	1.65 (inactive)	-1.39 (inactive)	1.41	0.372	0.477	1.24	0.397	1.04 (inactive)	0.635	17.8 (active)	2.5 (inactive)	2.73 (inactive)	-0.682 (inactive)	1.01	-1.52 (inactive)	1.06 (inactive)	0.474
CO[C@H]1COC(=O)CC=C[C@H](C)[C@@H](OC)COC(=O)CC=C[C@@H]1C	0.27	-0.909 (inactive)	0.786 (inactive)	-0.0885 (inactive)	-0.538	-0.227	2.03	0.621	1.32	1.32 (inactive)	0.0962	1.35 (inactive)	0.636 (inactive)	0.357 (inactive)	0.254 (inactive)	1.26	0.59 (inactive)	1.19 (inactive)	0.435
COCCOC(=O)N1C(=O)[C@@]2(c3cc(C#CCCO)ccc31)[C@H](C(=O)N1CCCCCCC1)[C@H]1C(=O)O[C@H](c3ccccc3)[C@H](c3ccccc3)N1[C@@H]2c1ccc(O)cc1	0.138	-4.07 (inactive)	-0.815 (inactive)	-1.28 (inactive)	1	0.74	0.678	0.922	1.06	3.86 (inactive)	1.6	1.06 (inactive)	-0.755 (inactive)	-0.0793 (inactive)	-1.32 (inactive)	5.3	1.7 (inactive)	0.807 (inactive)	1.67
COc1cccc([C@H]2N[C@H](C(=O)O)CC[C@@H]2C)c1	0.04	-3.79 (inactive)	-0.167 (inactive)	-1.61 (inactive)	0.158	-0.111	0.386	0.403	-0.0276	0.669 (inactive)	-0.23	1.09 (inactive)	0.0208 (inactive)	0.269 (inactive)	-1.06 (inactive)	3.05	0.0263 (inactive)	-0.557 (inactive)	0.125
C=CCNC(=O)[C@H]1[C@@H]2C(=O)O[C@@H](c3ccccc3)[C@@H](c3ccccc3)N2[C@@H](c2ccccc2OCCO)[C@]12C(=O)N(C(=O)OCCOC)c1ccc(C#CCNC(N)=O)cc12	-0.0103	-1.76 (inactive)	-0.471 (inactive)	0.948 (inactive)	0.98	0.026	0.661	0.296	0.633	1.8 (inactive)	0.178	2.13 (inactive)	-0.0443 (inactive)	0.391 (inactive)	-1.3 (inactive)	1.78	1.76 (inactive)	1.35 (inactive)	-0.971
COC(=O)C1=C(C)N(Cc2ccccc2)c2c(C(=O)OC)c(C(=O)OC)c(C(=O)OC)c(=O)n2[C@@H]1c1ccccc1	0.191	-0.233 (inactive)	4.26 (inactive)	-1.23 (inactive)	0.125	0.0503	0.285	0.505	0.426	0.199 (inactive)	-0.0186	0.294 (inactive)	-1.61 (inactive)	0.012 (inactive)	-1.45 (inactive)	0.715	1.74 (inactive)	0.873 (inactive)	-0.0758
CCOC(=O)C[C@H]1[C@H](OC(=O)Cc2ccc3c(c2)OCO3)[C@@H](NC(=O)CC(C)C)c2cc(OCCCO)ccc2N1C(=O)c1ccccc1	0.416	-0.957 (inactive)	0.162 (inactive)	-1.48 (inactive)	-0.195	0.126	-0.155	0.287	0.526	2.39 (inactive)	0.0698	0.4 (inactive)	-1.02 (inactive)	-0.462 (inactive)	-1.5 (inactive)	0.622	0.337 (inactive)	0.52 (inactive)	0.47
Cc1ccc(N2C(=O)c3ccccc3[C@@H](C(=O)NCc3ccccc3)[C@@H]2c2ccc(CO)cc2)nc1	0.0687	-1.54 (inactive)	-0.0888 (inactive)	-1.02 (inactive)	-0.524	0.0028	0.628	0.276	0.311	1.85 (inactive)	0.26	2.1 (inactive)	-0.349 (inactive)	-0.199 (inactive)	-0.509 (inactive)	-1.72	-0.109 (inactive)	1.03 (inactive)	0.298
C[N+](C)(C)CCCC[C@@H]1NC(=O)[C@H]2C[C@@H](C(=O)NCc3ccc(F)cc3)[C@@H](c3cccc(OCCO)c3)N2C1=O	0.141	-0.533 (inactive)	1.23 (inactive)	-0.396 (inactive)	-0.326	-0.0963	0.55	1.07	1.4	0.923 (inactive)	-0.0536	2.46 (inactive)	-1.3 (inactive)	-5.77 (inactive)	-2.37 (inactive)	0.123	0.999 (inactive)	0.834 (inactive)	1.53
O=C1OCCC=C[C@H]2OC34C=CCN(Cc5ccccc5)C(=O)[C@H]3N(CCO)C(=O)[C@@H]4C12 (some centres not stated)	-0.17	-4.38 (inactive)	-0.899 (inactive)	-0.894 (inactive)	-0.88	-0.285	-0.42	-0.261	-0.127	2.51 (inactive)	-0.133	1.07 (inactive)	-0.436 (inactive)	-0.769 (inactive)	-0.8 (inactive)	1.82	0.681 (inactive)	-0.573 (inactive)	0.869
O=C1O[C@@H](c2ccccc2)[C@@H](c2ccccc2)N2[C@@H](c3ccc(O)cc3)[C@]3(C(=O)Nc4ccc(C#CC5(O)CCCCCC5)cc43)[C@@H](C(=O)Nc3nc4ccccc4s3)[C@H]12	0.285	-2.23 (inactive)	0.204 (inactive)	-0.908 (inactive)	1.99	-0.438	0.752	0.757	0.741	1.74 (inactive)	0.271	0.733 (inactive)	-0.232 (inactive)	0.445 (inactive)	-0.713 (inactive)	1.16	1.62 (inactive)	-1.27 (inactive)	1.96
CO[C@@H]1COC(=O)CC=C[C@@H](C)[C@H](OC)COC(=O)CC=C[C@H]1C	-0.0731	-0.147 (inactive)	-0.658 (inactive)	-0.82 (inactive)	-0.428	-0.253	0.685	0.349	1.29	0.356 (inactive)	-0.257	-0.611 (inactive)	-0.163 (inactive)	-0.335 (inactive)	-0.0143 (inactive)	0.711	-0.49 (inactive)	0.276 (inactive)	0.586
C=CCC(OC(C)=O)[C@@H]1[C@@H](N(Cc2ccc(-c3ccccc3)cc2)C(=O)c2ccc(C)cc2)c2cc(OCCCO)ccc2N1C(=O)c1ccc(-c2ccccc2)cc1 (some centres not stated)	0.504	-1.62 (inactive)	1.73 (inactive)	-0.782 (inactive)	0.0598	0.0884	-0.0824	0.119	0.0223	2.2 (inactive)	-0.0583	0.267 (inactive)	-0.576 (inactive)	-1.07 (inactive)	-0.888 (inactive)	1.05	-0.366 (inactive)	0.639 (inactive)	1.05
CCC(=O)[C@]12O[C@@]3([C@@H]4C(=O)OCC[C@@H]41)N(Cc1ccccc1)C(C)=C(C(=O)OC)[C@@H](c1ccccc1)N3C2=O	-0.183	-0.596 (inactive)	1.01 (inactive)	-1.32 (inactive)	-0.444	-0.0448	-0.453	-0.296	1.16	0.57 (inactive)	-0.243	0.34 (inactive)	-1.22 (inactive)	0.573 (inactive)	-1.74 (inactive)	0.21	1.2 (inactive)	0.785 (inactive)	0.538
CCCC[C@H]1OB(O)C[C@H]2C1=C(COC)C[C@H]1C(=O)N(Cc3ccccc3)C(=O)[C@H]12	0.192	-0.273 (inactive)	0.307 (inactive)	-1.76 (inactive)	-0.098	0.124	-0.0377	0.37	0.329	2.78 (inactive)	-0.0969	1.14 (inactive)	-1.1 (inactive)	0.223 (inactive)	-2 (inactive)	0.932	0.034 (inactive)	0.811 (inactive)	1.37
O=C(CS)NCCCCCNC(=O)[C@H]1C[C@H]2C(=O)N[C@@H](Cc3ccccc3)C(=O)N2[C@H]1c1ccc(O)cc1	0.252	-0.164 (inactive)	-0.809 (inactive)	-0.819 (inactive)	0.0842	0.0018	1.04	0.746	2.09	0.956 (inactive)	0.0371	6.87 (inactive)	-0.29 (inactive)	-1.1 (inactive)	-1.95 (inactive)	0.263	0.99 (inactive)	-0.205 (inactive)	0.0913
C[C@H]1COC(=O)[C@@H]2CCCN2C(=O)[C@@H](C)COC(=O)[C@@H]2CCCN2C1=O	0.0246	-0.0001 (inactive)	0.613 (inactive)	-0.881 (inactive)	-0.269	0.0086	-0.213	0.25	0.355	0.407 (inactive)	-0.147	-0.0889 (inactive)	0.0593 (inactive)	0.425 (inactive)	-0.187 (inactive)	0.33	0.764 (inactive)	0.382 (inactive)	-0.406
CO[C@@H]1COC(=O)[C@H](C)NC(=O)CC=C[C@@H](C)[C@H](OC)COC(=O)[C@H](C)NC(=O)CC=C[C@H]1C	0.151	-0.164 (inactive)	-0.205 (inactive)	-0.759 (inactive)	1.17	0.0659	0.678	-0.0045	0.622	1.02 (inactive)	-0.0984	0.174 (inactive)	0.551 (inactive)	0.0076 (inactive)	0.108 (inactive)	0.298	0.319 (inactive)	0.114 (inactive)	0.976
